The text below walks through data of PubChem BioAssay (NCATS).

Test [1] can be described thus: qHTS Assay for Identification of Small Molecule Inducers of Hypoxia Response (AID 2120; active means well fitted curve in the direction sought with a large enough effect in the signal ratio, with a control signal flat, not every such curve was filed as active; the % refers to the signal ratio; further: 0% is about no effect). In a few lines:
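ME-180 HRE-bla cells plated in Opti-MEM/0.5% dialyzed FBS, rested 4-5 h, then dosed with compound titrations by pin tool. After 17 h at 37 degrees C, CCF4 dye loaded 2.5 h at RT; 460/530 nm ratio gave %Activity and AC50.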

Test [2] in a line: Validation of Assay for Modulators of Lamin A Splicing (AID 1459; active means well fitted curve in the direction sought with a large enough effect in the signal ratio; the % refers to the signal ratio;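 further: cells exposed to compound for two days before reading; 0% is about no effect; ratio rise marks activators and ratio drop marks inhibitors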). Put shortly:
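S3 HeLa cells stably expressing a lamin A-EGFP splicing minigene and DsRed2 were seeded at 600 cells/well in Opti-MEM with 2% FBS, pin-dosed, and incubated 48 hrs at 37 °C, 5% CO2. Laser-scanning cytometry (488 nm) gave GFP/RFP total intensity ratio.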

A short description of test [3]: qHTS for differential inhibitors of proliferation of Plasmodium falciparum line 7G8 (AID 1815).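 Further: parasite growth measured after three days of incubation.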 Further: potency means the concentration at half of the fitted maximal effect.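 On activity change, negative = inhibition: plate controls were vehicle wells for no effect and reference inhibitor wells for full effect.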
The nature of test [4]: qHTS for differential inhibitors of proliferation of Plasmodium falciparum line GB4 (AID 1816).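 Further: parasite growth measured after 72 h incubation.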 Further: potency means the concentration at half of the fitted maximal effect.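 On activity change, negative = inhibition: 0% = vehicle DMSO and -100% = reference inhibitor.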 The note with it: Potency: Plasmodium falciparum GB4 proliferation inhibition.
The nature of test [5]: qHTS for differential inhibitors of proliferation of Plasmodium falciparum line 3D7 (AID 1876). Further: potency means the concentration at half of the fitted maximal effect.
Test [6] is described as follows: qHTS for differential inhibitors of proliferation of Plasmodium falciparum line D10 (AID 1877).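 Further: parasites grown with compound for 72 h before DNA staining.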 Further: potency means the concentration at half of the fitted maximal effect.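 On activity change, negative = inhibition: plate controls were vehicle wells for no effect and reference inhibitor wells for full effect.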
A short description of test [7]: qHTS for differential inhibitors of proliferation of Plasmodium falciparum line Dd2 (AID 1882). Further: nearly all actives have a fitted effect of over 65% in size. Further: potency means the concentration at half of the fitted maximal effect.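 On activity change, negative = inhibition: plate controls were DMSO vehicle for no effect and 0.29 µM artemisinin for full effect.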 As to conditions: Potency: Plasmodium falciparum Dd2 proliferation inhibition. In a few lines: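 Dd2-infected erythrocytes (0.3% parasitemia, 2.5% hematocrit final) incubated with compound 72 h at 37 C, 5% CO2; lysed with saponin/Triton buffer containing SYBR Green I, incubated overnight in the dark, then read by fluorescence (485/535 nm). Normalized to 0.29 uM artemisinin and DMSO.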

Test [8] is described as follows: qHTS for differential inhibitors of proliferation of Plasmodium falciparum line W2 (AID 1883).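 Further: parasites grown with compound for 72 h before lysis and staining.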 Further: potency means the concentration at half of the fitted maximal effect.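 On activity change, negative = inhibition: 0% = vehicle wells and -100% = control inhibitor wells.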 The note with it: Potency: Plasmodium falciparum W2 proliferation inhibition.
The nature of test [9]: qHTS for differential inhibitors of proliferation of Plasmodium falciparum line HB3 (AID 1886).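 Further: parasites grown with compound for 72 h before SYBR Green readout.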 Further: potency means the concentration at half of the fitted maximal effect.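 On activity change, negative = inhibition: plate controls were vehicle for no effect and reference inhibitor for full effect.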 The note with it: Potency: Plasmodium falciparum HB3 proliferation inhibition.
For test [10], the target named is Ferritin light chain (Equus caballus) (UniProt P02791). Kind of test: qHTS Validation Assay for Identification of Novel General Anesthetics (AID 2323). Further: on the % scale 0 is the no-effect control and ±100 the full control effect. In a few lines:
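Competitive displacement of profluorescent 1-aminoanthracene (1-AMA, 50% saturated solution in PBS) from 10 uM horse-spleen apoferritin. Compounds incubated 10 min at room temperature; fluorescence read at 380 nm excitation/535 nm emission, normalized to free 1-AMA and complex, fitted with four-parameter Hill equation.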

In test [11] the target is ATP-dependent DNA helicase Q1 (Homo sapiens) (UniProt P46063). The test can be described thus: qHTS Validation Assay for Inhibitors of RecQ-Like Dna Helicase 1 (RECQ1) (AID 2353).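 Further: plate controls were DMSO vehicle for no effect and enzyme-free control for full effect.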 Put shortly:
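50 nM RECQ1T1 preincubated 15 min with compound in Tris pH 8.0 buffer with MgCl2, DTT, Tween-20 and 2.5 ug/ml poly(dI-dC); started with 200 nM TAMRA/BHQ-2 forked duplex and 2 mM ATP. Unwinding read as fluorescence (525/598 nm), two reads 2 h apart.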

The target of test [12] is RecQ-like DNA helicase BLM (Homo sapiens) (UniProt P54132). The test can be described thus: qHTS Validation Assay for Inhibitors of Bloom's syndrome helicase (BLM) (AID 2364).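 Further: plate controls were DMSO vehicle for no effect and enzyme-free control for full effect.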 Put shortly: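 50 nM BLM preincubated 15 min at room temperature with compound in pH 8.0 Tris buffer containing 2.5 ug/ml poly(dI-dC); started with 200 nM TAMRA/BHQ-2 forked duplex and 2 mM ATP (final). Unwinding read as TAMRA fluorescence increase, two reads 2 h apart.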
RecQ-like DNA helicase BLM (Homo sapiens), sequence (P54132 whole entry, looked up): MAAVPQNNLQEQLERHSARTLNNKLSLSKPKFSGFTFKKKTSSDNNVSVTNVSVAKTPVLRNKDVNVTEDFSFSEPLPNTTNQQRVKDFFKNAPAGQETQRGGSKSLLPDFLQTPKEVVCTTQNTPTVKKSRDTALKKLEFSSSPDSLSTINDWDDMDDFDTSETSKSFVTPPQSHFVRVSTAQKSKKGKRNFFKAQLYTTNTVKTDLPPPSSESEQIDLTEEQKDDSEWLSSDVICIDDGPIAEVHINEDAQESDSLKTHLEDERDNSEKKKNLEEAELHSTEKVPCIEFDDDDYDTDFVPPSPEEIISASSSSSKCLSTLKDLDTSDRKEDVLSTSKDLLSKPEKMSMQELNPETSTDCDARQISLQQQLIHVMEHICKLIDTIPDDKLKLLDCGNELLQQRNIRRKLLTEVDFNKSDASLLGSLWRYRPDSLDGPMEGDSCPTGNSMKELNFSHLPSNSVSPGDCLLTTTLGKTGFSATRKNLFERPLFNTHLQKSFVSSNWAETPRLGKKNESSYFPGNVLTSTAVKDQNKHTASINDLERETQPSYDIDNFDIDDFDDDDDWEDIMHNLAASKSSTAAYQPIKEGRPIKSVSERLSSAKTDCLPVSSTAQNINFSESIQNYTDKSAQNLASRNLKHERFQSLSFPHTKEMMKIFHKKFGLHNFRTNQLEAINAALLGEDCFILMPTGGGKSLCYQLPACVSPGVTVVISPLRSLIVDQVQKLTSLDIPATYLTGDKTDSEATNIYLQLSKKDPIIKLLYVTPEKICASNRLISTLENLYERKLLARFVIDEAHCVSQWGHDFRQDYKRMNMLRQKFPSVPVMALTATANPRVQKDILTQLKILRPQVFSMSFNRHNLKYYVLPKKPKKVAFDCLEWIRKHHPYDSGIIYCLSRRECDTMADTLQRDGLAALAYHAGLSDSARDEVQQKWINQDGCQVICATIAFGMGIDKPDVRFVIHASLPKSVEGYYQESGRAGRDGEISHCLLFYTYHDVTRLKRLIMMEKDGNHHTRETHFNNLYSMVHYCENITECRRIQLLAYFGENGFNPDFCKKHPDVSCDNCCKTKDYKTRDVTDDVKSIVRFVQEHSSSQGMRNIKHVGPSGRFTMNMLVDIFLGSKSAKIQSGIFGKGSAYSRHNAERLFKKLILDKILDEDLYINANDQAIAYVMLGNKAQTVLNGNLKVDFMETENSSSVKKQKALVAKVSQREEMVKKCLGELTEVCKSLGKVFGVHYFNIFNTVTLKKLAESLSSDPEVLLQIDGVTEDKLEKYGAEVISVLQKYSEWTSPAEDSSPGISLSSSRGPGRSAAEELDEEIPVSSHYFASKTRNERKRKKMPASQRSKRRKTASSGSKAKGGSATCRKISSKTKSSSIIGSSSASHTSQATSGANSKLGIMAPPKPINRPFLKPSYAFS

A short description of test [13]: High Content Imaging Cell-Based qHTS for Inhibitors of the mTORC1 Signaling Pathway in MEF (Tsc2-/-, p53-/-) Cells (AID 2666).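 Further: percent of cells scored positive for phospho-rpS6 Ser235/236 immunostaining by imaging.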 The note with it: at 38.3 µM (top of the series). In a few lines:
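Phospho-rpS6 (Ser235/236) immunofluorescence, normalized and scored as % positive cells using rapamycin and DMSO controls, was read in empty-vector Tsc2-/-, p53-/- MEFs after 24 h compound exposure at 37 C; propidium iodide counted cells.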

A short description of test [14]: Validation screen for inhibitors of Lassa infection (AID 463096; calls by dose curve; further: on the % scale 0 is the no-effect control and ±100 the full control effect).
Test [15] can be described thus: Validation screen for small molecules that induce DNA re-replication in MCF 10A normal breast cells (AID 463097). Further: 0% is about no effect; nearly all actives have a fitted effect of over 60% in size. In a few lines: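 Readout: Hoechst nuclear fluorescence intensity, 405 ex / 500-530 em, by scanning plate imager; re-replication scored as increase in nuclei with elevated DNA content. Cells exposed to compound 48 hr, 37 C, 5% CO2 beforehand.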
Test [16] addresses Ubiquitin carboxyl-terminal hydrolase 2 (Homo sapiens) (UniProt O75604). The test can be described thus: qHTS Validation Assay for Inhibitors of Ubiquitin-specific Protease USP2a Using CHOP2 as the Reporter (AID 463106).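 Further: plate controls were DMSO for no effect and full inhibition by NEM for full effect.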 Put shortly: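 USP2 core (10 nM final) was preincubated with compound 30 min at RT in pH 8.0 Tris/CaCl2/beta-ME/CHAPS buffer. Ub-CHOP2 and reporter substrate (25 nM final each) were then added, with fluorescence (Ex 485/Em 531) read after 60 min. Data were normalized to NEM full inhibition and fitted to concentration-response curves.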

The nature of test [17]: qHTS Assay for Lipid Storage Modulators (AID 1519; calls by dose curve; on activity change, negative = inhibition: on the % scale 0 is the no-effect control and ±100 the full control effect). The note with it: Drosophila S3 cells, BODIPY lipid droplet/cell ratio, laser cytometry, cells loaded with oleic acid. In a few lines:
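Cells seeded at 5,000 per well were treated with compounds over a concentration series and loaded with oleic acid (400 uM, as added). Lipid droplet fluorescence (488 nm excitation, 500-530 nm channel) was read by laser-scanning cytometry and normalized to 20 uM Triacsin C.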

For test [18], the target named is alpha-glucosidase (Oryza sativa, rice) (UniProt Q653V4). Kind of test: Counterscreen for Glucocerebrosidase Inhibitors: qHTS Assay for Rice alpha-Glucosidase at pH 5.0 (AID 997).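 Further: 0% = full activity with enzyme and -100% = basal without enzyme.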 In a few lines:
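Rice alpha-glucosidase (4 nM final) with 400 uM 4-methylumbelliferyl-alpha-D-glucopyranoside in citrate buffer pH 5.0, 20 min at room temperature, stopped at pH 10; fluorescence 365/440 nm, compounds 0.7 nM–77 uM, AC50 from Hill fits.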

Test [19] addresses Alpha-galactosidase (Coffea arabica) (UniProt Q42656). Kind of test: Counterscreen for Glucocerebrosidase Inhibitors: qHTS Assay for Coffee Bean alpha-Galactosidase at pH 5.9 (AID 998).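 Further: plate controls were uninhibited enzyme for no effect and no-enzyme basal signal for full effect.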 Put shortly: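 Green coffee bean enzyme (2 nM) with 4-methylumbelliferyl alpha-D-galactopyranoside (80 uM) in 50 mM citric acid, 0.005% Tween-20, pH 5.9, 20 min at room temperature; compounds 0.7 nM–77 uM. Stopped at pH 10, fluorescence Ex365/Em440; Hill-fit AC50.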

Test [20] can be described thus: qHTS Assay for Modulators of Human Peripheral Myelin Protein 22 (PMP22) Expression/Activity (AID 1967; active means well fitted curve in the direction sought with a large enough effect in the signal ratio; the % refers to the signal ratio;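 further: 0% = untreated cells and 100% end not stated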). Put shortly:
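MSC80 mouse Schwann cells stably carrying Pmp22 promoter–green click beetle luciferase plus EF-alpha–red luciferase control were dosed for 24h at 37 °C. Dual-colour luminescence was filter-overlap corrected; %Activity came from green/red ratio versus untreated cells.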

Setting [21] is: measured here: cell count channel max response.
Setting [22] is: measured here: lipid channel max response.

SMILES strings stand for the structures. Several values for one entry are separate records, joined by “and”; a condition that tells them apart may be missing. Identical values can stand only once. Results filed as inconclusive are left out. Activity calls are given as the source filed them. Unless noted, the call rests on the fitted dose curve; in most records, active means well fitted curve in the direction sought with a large enough effect; inconclusive means small, poorly fitted or top-dose-only effect, or another doubt; inactive means no such curve, though single readings can be large; an effect the other way counts as inactive or inconclusive.

Ferritin light chain (Equus caballus), sequence (P02791 2-175 limits assumed): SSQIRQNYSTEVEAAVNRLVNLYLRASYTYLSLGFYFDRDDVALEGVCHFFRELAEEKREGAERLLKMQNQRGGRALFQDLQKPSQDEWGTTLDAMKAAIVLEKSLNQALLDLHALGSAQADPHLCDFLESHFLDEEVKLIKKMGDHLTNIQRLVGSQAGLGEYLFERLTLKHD
Ubiquitin carboxyl-terminal hydrolase 2 (Homo sapiens), sequence (O75604 whole entry, looked up): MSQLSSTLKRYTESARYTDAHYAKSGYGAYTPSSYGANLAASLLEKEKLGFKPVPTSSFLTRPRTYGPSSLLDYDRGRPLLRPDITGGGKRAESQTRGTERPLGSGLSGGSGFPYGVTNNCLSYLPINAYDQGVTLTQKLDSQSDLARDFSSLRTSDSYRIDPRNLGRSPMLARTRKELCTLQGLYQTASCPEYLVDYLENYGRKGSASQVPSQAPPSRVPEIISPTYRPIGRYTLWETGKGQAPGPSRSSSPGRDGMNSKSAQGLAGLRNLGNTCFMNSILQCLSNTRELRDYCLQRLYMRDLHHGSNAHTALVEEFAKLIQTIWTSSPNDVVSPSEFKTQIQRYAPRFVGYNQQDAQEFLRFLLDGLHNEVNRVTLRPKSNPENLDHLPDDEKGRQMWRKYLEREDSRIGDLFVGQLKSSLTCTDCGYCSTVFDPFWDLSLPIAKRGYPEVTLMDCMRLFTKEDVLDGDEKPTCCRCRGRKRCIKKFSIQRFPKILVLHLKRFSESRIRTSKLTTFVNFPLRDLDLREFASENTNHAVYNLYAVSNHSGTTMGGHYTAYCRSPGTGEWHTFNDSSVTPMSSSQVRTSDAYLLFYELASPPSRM
ATP-dependent DNA helicase Q1 (Homo sapiens), sequence (P46063 whole entry, looked up): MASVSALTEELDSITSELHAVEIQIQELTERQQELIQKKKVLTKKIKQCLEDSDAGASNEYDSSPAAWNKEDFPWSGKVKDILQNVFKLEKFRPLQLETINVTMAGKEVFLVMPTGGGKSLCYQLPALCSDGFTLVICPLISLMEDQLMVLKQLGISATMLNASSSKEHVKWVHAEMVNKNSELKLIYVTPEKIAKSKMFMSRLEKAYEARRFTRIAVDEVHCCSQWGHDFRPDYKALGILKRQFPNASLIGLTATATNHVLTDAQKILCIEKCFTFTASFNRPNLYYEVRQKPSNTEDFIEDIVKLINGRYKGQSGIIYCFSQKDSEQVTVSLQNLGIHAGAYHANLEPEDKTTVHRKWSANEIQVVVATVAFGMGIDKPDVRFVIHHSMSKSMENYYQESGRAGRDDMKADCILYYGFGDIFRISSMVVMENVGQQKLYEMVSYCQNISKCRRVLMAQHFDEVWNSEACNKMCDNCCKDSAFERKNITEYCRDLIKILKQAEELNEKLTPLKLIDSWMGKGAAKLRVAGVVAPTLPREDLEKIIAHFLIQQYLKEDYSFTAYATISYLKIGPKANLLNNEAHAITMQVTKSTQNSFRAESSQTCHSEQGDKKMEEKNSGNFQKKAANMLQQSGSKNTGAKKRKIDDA
Alpha-galactosidase (Coffea arabica), sequence (Q42656 whole entry, looked up): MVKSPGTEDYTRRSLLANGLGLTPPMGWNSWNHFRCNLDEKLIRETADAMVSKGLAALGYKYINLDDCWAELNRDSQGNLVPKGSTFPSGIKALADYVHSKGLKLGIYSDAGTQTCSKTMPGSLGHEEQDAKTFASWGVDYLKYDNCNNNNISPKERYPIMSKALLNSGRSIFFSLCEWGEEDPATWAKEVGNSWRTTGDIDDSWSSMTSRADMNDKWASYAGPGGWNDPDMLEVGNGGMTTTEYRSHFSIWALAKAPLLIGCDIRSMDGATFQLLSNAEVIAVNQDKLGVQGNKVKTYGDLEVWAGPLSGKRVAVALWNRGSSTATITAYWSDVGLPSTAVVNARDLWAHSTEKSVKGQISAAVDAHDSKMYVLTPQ

With `CCC(C)(C)c1ccc(O)cc1`, the molecule was called inactive in [1].
Take `CCC1(c2ccc(N)cc2)CCC(=O)NC1=O` (stereo not given): the molecule was called inactive in [2], in [10], in [12], in test [13], in test [14] and in test [15]. In addition, the result in test [16] was inactive. Also, the Potency entry in [3], in [4], in test [5], in [6], in [7] and in test [8] was “inactive” each time. Moreover, the Potency entry in test [9] and in test [11] was “inactive” each time.
Take `CNC(C)(C)Cc1ccccc1`: the values for the activity change, negative = inhibition in [17] (at 25.7 µM (top of the series)) and in [17] (at 57.5 µM (top of the series)) were -3.38% (inactive) and 12% (inactive), respectively. For the same molecule, the max response in test [17] (setting [21]) is -19% and 14.2%; in test [17] (setting [22]), -21.7% and 31.6%.
As for `Oc1ccc(Cl)cc1`, in test [1], the molecule was classed as inactive.
Consider `NCCc1ccc(O)cc1`, for which the molecule was called inactive in test [18], in test [19], in [2], in test [20], in test [10] and in test [13]. Further, the call in test [14], in [15] and in [16] was inactive. In addition, the Potency entry in [3], in test [4], in [5], in [6], in [7] and in test [8] was “inactive” in each case. Moreover, the Potency result in test [9] and in [11] was “inactive” each time.
In the case of `CCC1(CC)C(=O)C=CNC1=O`, the results for the activity change, negative = inhibition in [17] (at 25.7 µM (top of the series)) and in test [17] (at 57.5 µM (top of the series)) were -2.39% (inactive) and 5.04% (inactive), respectively. Besides, the max response in test [17] (setting [21]) is -5.28% and 19.1%; in [17] (setting [22]) it was -7.28% and 25.2%.
On to `CC(NC(C)(C)C)C(=O)c1cccc(Cl)c1` (stereo not given), for which the call in [2], in test [20], in [10], in test [13], in test [14] and in test [15] was inactive. Further, in test [16], the molecule was called inactive. For the same molecule, the activity change, negative = inhibition in [17] (at 57.5 µM (top of the series)) is 9.02% (inactive) and 0.884% (inactive). Besides, the max response is 11.7% and -20.3% in [17] (setting [21]); 23.1% and -17.7% in test [17] (setting [22]). The Potency in test [4] was 12.6 µM (active). Besides, the Potency result in test [5], in [6], in test [9] and in test [11] was “inactive” throughout.
`NC(=O)c1cc([N+](=O)[O-])cc([N+](=O)[O-])c1`: the activity change, negative = inhibition in test [17] (at 57.5 µM (top of the series)) was 2.42% (inactive). Further, the max response in [17] (setting [21]) amounted to 0.174%; in test [17] (setting [22]) it was 7.25%.
Consider `CC(=O)N1CCN(c2ccc(OC[C@H]3CO[C@](Cn4ccnc4)(c4ccc(Cl)cc4Cl)O3)cc2)CC1`, for which the result in [19] and in [14] was inactive. Further, the Potency in test [3] is 11.2 µM (active); in test [4], 7.94 µM (active); in [5] it was 7.08 µM (active); in test [6], 10 µM (active); in test [7] it was 7.94 µM (active); in test [8] it was 7.08 µM (active). Also, in [9], the Potency was 11.2 µM (active).
For the molecule `Cc1ncsc1CCCl`, in test [17] (at 57.5 µM (top of the series)), the activity change, negative = inhibition was 4.7% (inactive). Also, the max response was 0.112% in test [17] (setting [21]) and 4.95% in test [17] (setting [22]). Also, the call in test [13] and in test [16] was inactive.
Take `CC(C)(C)NCC(O)c1ccccc1Cl` (stereo not given): the activity change, negative = inhibition in test [17] (at 57.5 µM (top of the series)) is 6.93% (inactive) and 0.29% (inactive). The max response in [17] (setting [21]) is -1.25% and 42.1%; in test [17] (setting [22]) it was 8.8% and 40.7%. The Potency in test [3] was 5.62 µM (active); in test [4] it was 6.31 µM (active); in test [7] it was 12.6 µM (active); in test [8], 4.47 µM (active). Moreover, the molecule was classed as inactive in [10], in test [13], in test [14], in test [15] and in [16]. Also, the Potency result in [11] was “inactive”.
In the case of `COc1c2c(cc3c1OCO3)CCN(C)C2`, the activity change, negative = inhibition in test [17] (at 25.7 µM (top of the series)) is 1.64% (inactive). Besides, the max response in test [17] (setting [21]) was 2.73%; in [17] (setting [22]) it was 3.88%.
